Test [1] can be described thus: binders of probe aFSTL3 on microarray, primary screen, stem cell growth factor project, biochemical, small-molecule microarray, fluorescence 635/667 (AID 1064).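 Also: measures binding of the biotinylated anti-FSTL3 antibody to printed compounds.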 Particulars: higher = more signal.
A short description of test [2]: binders from COS7 lysate, DM2A8 probe, primary screen, torsin A project, cell lysate, small-molecule microarray, fluorescence 635/667 (AID 1065). The note with it: higher = more signal, COS7 lysate expressing mutant human TOR1A.
The nature of test [3]: binders of probe aFGF2 on microarray, primary screen, stem cell growth factor project, biochemical, small-molecule microarray, fluorescence 635/667 (AID 1067).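 Also: measures binding of biotinylated aFGF2 protein to printed compounds on slides; z-score merges feature fluorescence and signal-to-noise across triplicate slides.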 Particulars: higher = more signal.
Test [4] in a line: binders of probe aFGF10 on microarray, primary screen, stem cell growth factor project, biochemical, small-molecule microarray, fluorescence 635/667 (AID 1071).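 Also: score merges 667 nm spot intensity and signal to noise from triplicate slides.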 Particulars: higher = more signal.
Test [5] has as its target Neurogenic locus notch homolog protein 2 (Homo sapiens) (UniProt Q04721). Briefly: Notch2 binders on small-molecule microarrays, primary screen, biochemical, small-molecule microarray, 635 nm fluorescence, stem cell growth factors (AID 1073). The note with it: Notch2 binding, higher = more signal.
Test [6] concerns the target Pro-neuregulin-1, membrane-bound isoform (Homo sapiens) (UniProt Q02297). The test can be described thus: NRG1 binders on small-molecule microarrays, primary screen, psychiatric disease protein project, biochemical, small-molecule microarray, fluorescence 635/667 (AID 1075).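 Also: score combines 667 nm spot fluorescence with signal to noise.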 Particulars: NRG1 binding, 635 nm fluorescence, higher = more signal.
Test [7] relates to Neuregulin-1 EGF-like domain. Briefly: binders of neuregulin-1 EGF-like domain, primary screen, biochemical, small-molecule microarray, 635 nm fluorescence (AID 1081).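 Also: binding of the protein to compounds printed on small-molecule microarray slides.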 Particulars: small-molecule microarray binding, higher = more signal.
Test [8] is described as follows: FRG1 promoter luciferase signal modulators, primary screen, FRG1 inhibition for FSHD, cell-based, C2C12 myotubes, firefly/Renilla luciferase, luminescence (AID 1084). Particulars: higher = more signal, called active from +8 up or from −8 down.
Test [9] can be described thus: binders of probe aFST on microarray, primary screen, stem cell growth factor project, biochemical, small-molecule microarray, fluorescence 635/667 (AID 1086).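 Also: score merges 667 nm fluorescence with signal-to-noise of each printed compound spot.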 The note with it: higher = more signal.
Test [10] in a line: binders of probe aHhip on microarray, primary screen, stem cell growth factor project, biochemical, small-molecule microarray, fluorescence 635/667 (AID 1087).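 Also: score merges spot fluorescence at 667nm with spot signal to noise ratio.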 Particulars: higher = more signal.
In test [11] the test system is PRMT1 (protein arginine N-methyltransferase 1). Briefly: PRMT1 binders on small-molecule microarrays, primary screen, biochemical, small-molecule microarray, 635 nm fluorescence (AID 1088).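 Also: binding of Prmt1 protein to compounds spotted on small-molecule microarray slides.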 The note with it: small-molecule microarray binding, higher = more signal.
Test [12] in a line: yeast growth modulation, basal conditions, primary screen, YJM789 clinical isolate, OD600, 24 h (AID 1089).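 Also: growth of clinical yeast isolate S. cerevisiae YJM 789 seeded 1000 cells per well; test concentration not given here.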 Particulars: S. cerevisiae YJM789 growth, higher = more signal, called active from +8 up or from −8 down.
Test [13] can be described thus: fission yeast growth modulation, primary screen, strain 972, OD600, 24 h, no modulator (AID 1090).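 Also: basal condition with compound alone and no growth modifier present; test concentration not given here.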 The note with it: S. pombe 972 growth, higher = more signal, called active from +8 up or from −8 down.
The nature of test [14]: S. cerevisiae growth modulation with rapamycin, primary screen, strain BY4716, OD600, 96 h (AID 1091). Also: test concentration not given here. The note with it: higher = more signal, called active from +8 up or from −8 down.
The target in test [15] is Torsin-1A-interacting protein 2 (Homo sapiens) (UniProt Q8NFQ8). Briefly: LULL1 binders on small-molecule microarray, primary screen, cell lysate, human LULL1 lysate, 635/667 nm fluorescence (AID 1092).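 Also: probe is lysate of COS7 cells overexpressing human LULL1; score merges per-feature 667 nm fluorescence with signal-to-noise.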 Particulars: hLULL1 lysate binding, 635 nm fluorescence, higher = more signal.
Torsin-1A-interacting protein 2 (Homo sapiens), sequence (Q8NFQ8 whole entry, looked up): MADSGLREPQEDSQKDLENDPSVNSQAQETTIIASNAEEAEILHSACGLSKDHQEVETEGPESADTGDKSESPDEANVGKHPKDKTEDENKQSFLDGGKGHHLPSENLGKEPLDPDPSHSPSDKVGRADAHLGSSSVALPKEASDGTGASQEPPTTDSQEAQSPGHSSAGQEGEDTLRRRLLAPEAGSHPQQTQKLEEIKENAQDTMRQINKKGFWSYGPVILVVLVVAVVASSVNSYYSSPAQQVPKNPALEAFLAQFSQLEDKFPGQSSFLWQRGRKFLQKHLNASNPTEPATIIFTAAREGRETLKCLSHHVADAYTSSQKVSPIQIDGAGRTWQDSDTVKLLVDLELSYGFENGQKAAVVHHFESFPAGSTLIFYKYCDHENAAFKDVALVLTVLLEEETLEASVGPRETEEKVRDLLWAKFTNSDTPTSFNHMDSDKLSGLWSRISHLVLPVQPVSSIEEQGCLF
A short description of test [16]: E. coli growth modulation, two-sided OD650, primary screen, E. coli filamentation project, strain DRC41, 24 h (AID 1093).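 Also: MC1000 strain lacking acrAB efflux and sulA so SOS filamentation is blocked; test concentration not given here.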 The note with it: OD650, 24 h, higher = more signal, called active from +8 up or from −8 down.
Test [17] can be described thus: small-molecule microarray binders of probe aLefty2, primary screen, biochemical, biotinylated probe, 635/667 nm fluorescence (AID 1094).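 Also: score merges spot fluorescence near 667 nm with spot signal-to-noise ratio.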 The note with it: higher = more signal.
Test [18] relates to Noggin (protein binding on small-molecule microarray). The test can be described thus: Noggin binders on small-molecule microarray, primary screen, biochemical, 635/667 nm fluorescence (AID 1095).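 Also: score merges 667 nm feature fluorescence with signal to noise over triplicate slides.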 Particulars: 635 nm fluorescence, higher = more signal.
In test [19] the target is Neurogenic locus notch homolog protein 3 (Homo sapiens) (UniProt Q9UM47). The test can be described thus: NOTCH3 binders on small-molecule microarray, primary screen, biochemical, 635/667 nm fluorescence (AID 1096). The note with it: NOTCH3 binding, 635 nm fluorescence, higher = more signal.
A short description of test [20]: small-molecule microarray binders of probe aEGFR, primary screen, biochemical, biotinylated probe, 635/667 nm fluorescence (AID 1097).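 Also: probe is a biotinylated anti-EGFR antibody binding compounds printed on slides; score combines fluorescence near 667 nm and signal to noise of each spot.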 The note with it: higher = more signal.

Active and inactive are the calls of the source.

Pro-neuregulin-1, membrane-bound isoform (Homo sapiens), sequence (Q02297 whole entry, looked up, the tested form may be a part, canonical isoform): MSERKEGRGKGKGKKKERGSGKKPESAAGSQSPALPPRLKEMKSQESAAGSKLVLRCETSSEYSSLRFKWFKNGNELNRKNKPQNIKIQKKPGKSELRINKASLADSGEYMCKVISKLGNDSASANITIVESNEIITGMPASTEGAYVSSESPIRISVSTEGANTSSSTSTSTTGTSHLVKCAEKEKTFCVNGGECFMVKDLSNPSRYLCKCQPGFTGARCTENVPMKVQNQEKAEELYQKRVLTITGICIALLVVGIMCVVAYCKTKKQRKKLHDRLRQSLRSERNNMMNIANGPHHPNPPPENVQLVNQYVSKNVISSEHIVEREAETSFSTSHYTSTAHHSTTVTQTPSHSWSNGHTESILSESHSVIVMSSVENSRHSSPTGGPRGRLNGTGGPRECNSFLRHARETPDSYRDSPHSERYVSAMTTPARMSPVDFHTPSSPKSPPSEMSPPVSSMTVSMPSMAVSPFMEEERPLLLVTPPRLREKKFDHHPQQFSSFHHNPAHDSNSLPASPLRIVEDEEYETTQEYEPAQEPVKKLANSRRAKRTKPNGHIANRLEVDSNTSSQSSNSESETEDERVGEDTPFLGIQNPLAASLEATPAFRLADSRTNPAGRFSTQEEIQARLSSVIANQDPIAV
Neurogenic locus notch homolog protein 2 (Homo sapiens), sequence (Q04721 whole entry, looked up, canonical isoform): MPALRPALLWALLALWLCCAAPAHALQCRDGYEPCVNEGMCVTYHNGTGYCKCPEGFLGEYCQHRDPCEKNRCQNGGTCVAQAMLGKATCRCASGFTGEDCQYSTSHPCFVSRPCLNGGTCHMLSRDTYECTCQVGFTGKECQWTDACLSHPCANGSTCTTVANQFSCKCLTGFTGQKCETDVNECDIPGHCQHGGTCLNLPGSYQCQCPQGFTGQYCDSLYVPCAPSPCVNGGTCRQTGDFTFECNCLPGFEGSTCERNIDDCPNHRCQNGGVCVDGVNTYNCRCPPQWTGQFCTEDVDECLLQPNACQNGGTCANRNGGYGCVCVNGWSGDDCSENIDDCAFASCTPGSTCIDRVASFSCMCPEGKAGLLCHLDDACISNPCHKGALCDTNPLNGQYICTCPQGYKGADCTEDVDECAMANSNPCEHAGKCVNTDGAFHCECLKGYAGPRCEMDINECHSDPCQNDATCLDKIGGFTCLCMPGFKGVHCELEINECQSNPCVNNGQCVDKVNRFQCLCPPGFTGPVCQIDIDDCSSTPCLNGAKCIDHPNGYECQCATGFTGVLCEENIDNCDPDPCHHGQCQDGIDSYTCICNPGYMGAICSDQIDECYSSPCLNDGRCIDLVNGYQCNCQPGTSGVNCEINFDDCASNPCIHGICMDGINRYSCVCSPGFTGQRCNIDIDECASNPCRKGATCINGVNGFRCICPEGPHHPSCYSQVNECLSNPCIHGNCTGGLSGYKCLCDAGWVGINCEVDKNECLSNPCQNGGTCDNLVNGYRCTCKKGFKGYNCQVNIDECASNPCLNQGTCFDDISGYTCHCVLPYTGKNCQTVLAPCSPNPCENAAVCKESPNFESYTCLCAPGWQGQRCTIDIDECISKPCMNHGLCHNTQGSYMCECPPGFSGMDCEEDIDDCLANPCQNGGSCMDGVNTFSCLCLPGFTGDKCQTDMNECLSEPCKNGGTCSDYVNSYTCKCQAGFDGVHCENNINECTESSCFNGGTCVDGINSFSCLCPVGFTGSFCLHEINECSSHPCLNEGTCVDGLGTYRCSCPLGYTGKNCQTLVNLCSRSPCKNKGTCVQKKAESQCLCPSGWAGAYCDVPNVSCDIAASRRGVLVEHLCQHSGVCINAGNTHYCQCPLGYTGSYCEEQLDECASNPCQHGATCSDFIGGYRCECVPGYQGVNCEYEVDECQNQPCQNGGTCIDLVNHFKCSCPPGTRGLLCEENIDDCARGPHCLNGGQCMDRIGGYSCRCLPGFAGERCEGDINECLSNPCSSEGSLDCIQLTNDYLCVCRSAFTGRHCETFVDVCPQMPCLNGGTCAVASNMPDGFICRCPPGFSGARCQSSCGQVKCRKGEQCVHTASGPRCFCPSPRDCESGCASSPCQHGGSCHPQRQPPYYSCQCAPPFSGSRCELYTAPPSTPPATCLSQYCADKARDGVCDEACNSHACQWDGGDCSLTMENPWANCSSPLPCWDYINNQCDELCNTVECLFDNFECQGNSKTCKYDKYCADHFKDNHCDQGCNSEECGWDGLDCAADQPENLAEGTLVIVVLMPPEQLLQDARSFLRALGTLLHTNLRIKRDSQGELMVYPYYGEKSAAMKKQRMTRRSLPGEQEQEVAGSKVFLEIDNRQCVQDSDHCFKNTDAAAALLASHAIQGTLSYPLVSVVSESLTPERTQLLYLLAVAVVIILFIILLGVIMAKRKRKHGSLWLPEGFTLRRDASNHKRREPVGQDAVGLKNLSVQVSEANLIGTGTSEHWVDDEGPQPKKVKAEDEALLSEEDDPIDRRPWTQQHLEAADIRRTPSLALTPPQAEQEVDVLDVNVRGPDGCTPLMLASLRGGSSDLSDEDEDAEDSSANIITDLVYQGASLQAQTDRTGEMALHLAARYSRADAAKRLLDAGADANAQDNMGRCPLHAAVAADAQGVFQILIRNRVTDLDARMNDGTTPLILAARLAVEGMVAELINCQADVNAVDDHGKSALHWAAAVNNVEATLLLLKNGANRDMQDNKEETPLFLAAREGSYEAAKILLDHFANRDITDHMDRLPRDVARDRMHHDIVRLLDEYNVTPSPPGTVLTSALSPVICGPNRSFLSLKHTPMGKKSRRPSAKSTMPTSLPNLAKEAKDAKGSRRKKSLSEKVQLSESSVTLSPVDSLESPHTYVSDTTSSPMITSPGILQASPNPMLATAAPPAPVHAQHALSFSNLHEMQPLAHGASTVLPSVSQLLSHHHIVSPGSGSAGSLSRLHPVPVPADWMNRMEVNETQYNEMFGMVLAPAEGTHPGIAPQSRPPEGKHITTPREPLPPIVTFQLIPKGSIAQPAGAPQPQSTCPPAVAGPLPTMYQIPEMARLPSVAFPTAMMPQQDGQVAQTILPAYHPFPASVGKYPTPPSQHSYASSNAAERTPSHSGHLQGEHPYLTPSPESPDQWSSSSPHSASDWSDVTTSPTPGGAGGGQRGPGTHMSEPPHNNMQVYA

Regarding `COc1cc(C(O)C2C=CC3C(=O)NC(=O)C3N2Nc2ccc(Cl)cc2Cl)cc(OC)c1OC` (stereo not given), the composite z-score in [1] is 0.223; in test [2], -1.1; in test [3] it was 0.0461; in [4], 0.476; in [5], 1.63; in [6] it was 1.72. Moreover, the composite z-score in test [7] is 1.21; in [9], 1.7; in test [10], 0.203; in test [11], 1.18; in [15] it was 3.27; in [17], 0.162. Besides, the composite z-score was 0.049 in test [18], 1.09 in test [19] and 0.114 in [20]. The z-score in [8] was 1.15 (inactive); in [12] it was -12.3 (active); in test [13] it was -1.57 (inactive); in test [14], 0.27 (inactive); in test [16], -0.66 (inactive).

As to `O=C1C2C=CC(C(O)c3ccccn3)N(Nc3ccccc3)C2C(=O)N1c1ccccc1` (stereo not given), the composite z-score is -0.205 in test [1]; -1.39 in [2]; -0.105 in test [3]; 0.356 in test [4]; 0.177 in test [5]; 1.65 in test [6]. Moreover, the composite z-score in [7] is 1.03; in [9], 0.338; in [10] it was -0.0003; in test [11], 0.207; in [15], 2.24; in [17], -0.0991. Moreover, the results for the composite z-score in test [18], in test [19] and in test [20] were -0.292, -0.254 and -0.108, respectively. Moreover, the z-score is 1.29 (inactive) in test [8]; 0.756 (inactive) in test [12]; 1.41 (inactive) in test [13]; 0.391 (inactive) in [14]; -0.917 (inactive) in test [16].

As for `COC(=O)[C@@]1(Cc2ccccc2)[C@H]2c3cc(C(=O)N4CCCC4)n(CCO)c3C[C@H]2CN1C(=O)c1ccccc1`, the composite z-score in test [1] stood at 1.35; in test [2], 2.52; in test [3], 0.759; in test [4] it was 0.77; in [5], 1.58; in test [6], 1.62. The composite z-score in [7] amounted to 1.15; in test [9], 2.6; in [10], 0.216; in test [11], 0.718; in test [15], 2.92; in test [17] it was 1.35. Besides, the figures for the composite z-score in [18], in test [19] and in test [20] were 0.815, 0.946 and 0.986, respectively. In addition, the z-score in test [8] was -0.292 (inactive); in test [12], -0.598 (inactive); in [13], 1.45 (inactive); in test [14], -1.88 (inactive); in test [16], -0.237 (inactive).

The values above are taken from PubChem BioAssay.
